Source: PubChem BioAssay (Tox21)
Results filed as inconclusive are left out. Activity calls are given as the source filed them. The call rests on the fitted dose curve; in most records, active means well fitted activation curve with a large enough effect in the signal ratio in the repeat runs, with a control signal flat (not every such curve was filed as active); inconclusive means weak or mixed curves; inactive means flat fitted curve, though single readings scatter; the % refers to the signal ratio.

Assay: qHTS assay for small molecule activators of the heat shock response signaling pathway (AID 743210)
Settings: HeLa HSE-bla reporter, beta-lactamase ratio, 5 h; series mostly up to 62.6 µM; activation: at the top concentration
Description: U.S. Tox21 Program National Center for Advancing Translational Sciences [NCATS] NIH Chemical Genomics Center [NCGC] U.S. Environmental Protection Agency [EPA] National Institutes of Environmental Health Sciences [NIEHS] National Toxicology Program [NTP] U.S. Food and Drug Administration [FDA] Tox21 Assay Overview: Various chemicals, environmental and physiological stress conditions may lead to the activation of heat shock response/ unfolded protein response (HSR/UPR). There are three heat shock transcription factors (HSFs) (HSF-1, -2, and -4) mediating transcriptional regulation of the human HSR. To identify the compounds that activate HSR signaling, HSE-bla HeLa cell line (Invitrogen, Carlsbad, CA, USA) containing a beta-lactamase reporter gene under the control of the heat shock response elements was used to screen the Tox21 10K compound library.
Tox21 Assay Protocol Summary: The CellSensor HSE-bla HeLa cells (Invitrogen, Carlsbad, CA, USA) were dispensed at 1500 cells/6uL/well into 1536-well black wall/clear bottom plates using a Multidrop combi (Thermo Fisher Scientific, Waltham, MA) dispenser. After the assay plates were incubated at 37 C and 5% CO2 overnight, 23 nL of compounds dissolved in DMSO, positive controls or DMSO only was transferred to the assay plate by a Pintool station (Kalypsys, San Diego, CA). The plates were incubated at 37 C for 5 h. After 1 uL of LiveBLAzerTM B/G FRET substrate was added using a Flying Reagent Dispenser (Beckman Coulter, Indianapolis, IN, USA), the plates were incubated at room temperature for 2.5 h, and fluorescence intensity was measured by an Envision plate reader (PerkinElmer, Shelton, CT).
On the % scale 0 is the no-effect control and ±100 the full control effect.

Structure (SMILES) | outcome | activation
CCCCCCC(C)O (stereo not given) | inactive | 
O=S1(=O)CCCO1 | inactive | 
C=CCOC(=O)C(=C)C | inactive | 
CN(C)C | inactive | 
CC1(C)O[C@@H]2C[C@H]3[C@@H]4C[C@H](F)C5=CC(=O)C=C[C@]5(C)[C@@]4(F)[C@@H](O)C[C@]3(C)[C@]2(C(=O)CO)O1 | inactive | 
CC(C)(C)c1cccc(C(C)(C)C)c1O | inactive | 
CNC[C@H](O)c1ccc(O)c(O)c1 | inactive | 
CCCCCCCCCCCCCO | inactive | 
CC(=O)Nc1ccc2c(c1)Cc1cc(NC(C)=O)ccc1-2 | inactive | 
O=C(O)CCCCCCCCCCCC(=O)O | inactive | 
CC(=O)O[C@]1(C(C)=O)CC[C@H]2[C@@H]3C=C(Cl)C4=CC(=O)CC[C@]4(C)[C@H]3CC[C@@]21C | inactive | 
Nc1ccc2c(c1)C(=O)c1ccccc1C2=O |  | -0.799% (inactive)
C[C@]12CC[C@@H]3c4ccc(O)cc4CC[C@H]3[C@@H]1CC[C@@H]2O | inactive | 
CC1(C)NC(=O)N(c2ccc([N+](=O)[O-])c(C(F)(F)F)c2)C1=O | inactive | 
[O-]/[N+](=N\O)c1ccccc1 |  | 0.948% (inactive)
C=CCCCCCCCCCC | inactive | 
C/C=C/C(=O)N(CC)c1ccccc1C | inactive | 
CN1CCOCC1 |  | -0.819% (inactive)
NC[C@H](O)c1ccc(O)c(O)c1 | inactive | 
CCCCCCOCCOCCO | inactive | 

Structure (SMILES) | outcome | activation
O=C1OC2(c3ccccc31)c1cc(I)c(O)c(I)c1Oc1c2cc(I)c(O)c1I | inactive | 
O=C(O)c1cc(=O)[nH]c(=O)[nH]1 |  | 0.309% (inactive)
Cc1ccc([N+](=O)[O-])c(C)c1 | inactive | 
Cc1ccc(C(C)(C)C)cc1 | inactive | 
CN(C)/N=N/c1nc[nH]c1C(N)=O | inactive | 
CCCCCCCCCCCCO | inactive | 
CCC(=O)O[C@H]1[C@H](O[C@@H]2[C@@H](C)[C@H](O[C@H]3C[C@@](C)(OC)[C@@H](O)[C@H](C)O3)[C@@H](C)C(=O)O[C@H](CC)[C@@](C)(O)[C@H](O)[C@@H](C)C(=O)[C@H](C)C[C@@]2(C)O)O[C@H](C)C[C@@H]1N(C)C |  | -1.29% (inactive)
CCC(Cc1c(I)cc(I)c(N)c1I)C(=O)O (stereo not given) | inactive | 
c1ccc2c(c1)ccc1ncccc12 | inactive | 
O=C1CCc2ccccc2O1 | inactive | 
Cc1ccc(C(C)(C)C)c(O)c1 |  | -1.22% (inactive)
CCCCCCCCCCC(CO)CCCCCCCC (stereo not given) | inactive | 
C=CC(C)(O)CCC=C(C)C (stereo not given) | inactive | 
O=[Se](O)O | inactive | 
CCC/C=C/C=O | inactive | 
CC(C)[C@@H]1CC[C@@H](C)CC1=O | inactive | 
Oc1c(Cl)ccc(Cl)c1Cl | inactive | 
IC(I)I | inactive | 
NCCS(=O)(=O)O | inactive | 
C1COCCN1 | inactive | 
